Assay results as given in PubChem BioAssay AID1645852 (National Center for Advancing Translational Sciences (NCATS), 2021).
Hit rate of the full screen: of about 1,200 compounds, about 160 (13%) were called active. Inconclusive results (about 31%) are left out. Calls come from the whole dose curve; as a rule, active = well fitted inhibition curve with a large enough effect; inconclusive = small, poorly fitted or top-dose-only effect; inactive = no such curve, though single readings can be large or run the other way. These entries were drawn from the full list.

Each compound was assayed against Inositol hexakisphosphate kinase 1 (Homo sapiens) (UniProt Q92551) (assay: Confirmatory qHTS assay for small molecule inhibitors of Inositol hexaphosphate kinase 1 (IP6K1)). Settings: recombinant IP6K1 kinase, ADP-Glo luminescence, 2 h; series mostly up to 49 µM; activity change, negative = inhibition: at the top concentration.
Description: Assay Provider: Huijun Wei, M.S., Ph.D. School of Medicine, Johns Hopkins University, Baltimore, MD Inositol hexakisphosphate kinases (IP6Ks) catalyze pyrophosphorylation of inositol hexakisphosphate (IP6) into inositol 5-diphospho-1,2,3,4,6-pentakisphosphate (IP7), which is involved in numerous areas of cell physiology including glucose homeostasis, blood coagulation and neurological development. Inhibition of IP6Ks may be effective for the treatment of Type II diabetes, thrombosis, and psychiatric disorders. We performed a quantitative high throughput screen (qHTS) of 158,410 compounds for IP6K1 inhibitors using ankinase activity ADP-Glo Max assay. […] Medicinal chemistry SAR efforts in three chemical series identified potent IP6K1 inhibitors, which were further validated in an orthogonal LC-MS IP7 analysis.
PROTOCOL TABLE SEQUENCE No. (e.g., 1, 2, 3, etc.); […] (e.g., Cells, Incubation, Reagent, etc.); VALUE and DESCRIPTION. 1. Reagent, 3 uL of 1.3 mM ATP and 130 uM IP6 mixture in assay buffer was dispensed to a white, 1536-well assay plate. 2. Compound, 23 nL of compounds of the top two doses (57.5 uM and 19.1 uM final concentration) of the libraries were dispensed into the mixture using the Kalypsis pintool. 3. Reagent, 1 uL of 2.4 uM IP6K1 was dispensed to the assay plates. 4. Incubation, 2 hr incubation at room temperature. 5. Reagent, 2 uL of ADP-Glo reagent was added to the wells. 6. Incubation, 1 hr incubation at room temperature. 7. Reagent, 4 uL or ADP-Glo substate was added to the wells. 8. Incubation, 45 min incubation at room temperature. 9. Detection, luminescence signal was detected using the ViewLux microplate imager (PerkinElmer).
% is set by controls: 0 for no effect and ±100 for the full control effect; potency is the fitted concentration of half-maximal effect.
Note: nearly all actives have a fitted effect of over 65% in size.

Chain of Inositol hexakisphosphate kinase 1 (Homo sapiens) (Q92551 whole entry, looked up): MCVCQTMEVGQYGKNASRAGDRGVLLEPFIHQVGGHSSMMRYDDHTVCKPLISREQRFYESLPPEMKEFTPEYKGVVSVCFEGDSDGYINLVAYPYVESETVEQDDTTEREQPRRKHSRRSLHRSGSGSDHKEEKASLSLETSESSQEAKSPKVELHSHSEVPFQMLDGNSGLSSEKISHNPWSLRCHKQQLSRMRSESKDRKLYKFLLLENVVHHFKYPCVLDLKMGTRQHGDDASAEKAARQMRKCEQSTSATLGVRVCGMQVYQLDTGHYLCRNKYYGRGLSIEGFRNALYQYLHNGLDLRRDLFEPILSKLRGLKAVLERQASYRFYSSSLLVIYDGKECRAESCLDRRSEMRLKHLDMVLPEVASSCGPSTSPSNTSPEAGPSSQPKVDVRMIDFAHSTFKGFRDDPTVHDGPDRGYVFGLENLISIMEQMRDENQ

Activity change, negative = inhibition, inactive:
C(=C\c1ccccc1)/CN1CCN(c2nccc(-c3cccnc3)n2)CC1 -13.6%
Cc1ccc2c(c1)N(CC(=O)NCCCN1CCCCC1)C(=O)c1cccnc1O2 -8.72%
CCCS(=O)(=O)c1ncc(Cl)c(C(=O)Nc2scc(-c3ccccc3)c2C(=O)OCC)n1 -6.72%
CCc1ccccc1N1C(=O)CN(S(=O)(=O)CC)CC1(C)C(=O)NC1CCCCC1 (centres undefined) 22.6%
Cc1ccc(-c2nnc3ccc(-c4ccoc4)nn23)nc1 0.0128% [at 92.2 µM]
CC1=C(C(=O)Nc2ccccc2Cl)C(c2cccs2)n2ncnc2N1 (centres undefined) -29.2%
Cc1ccc(CNC(=O)CCc2c(C)nc3c(c(C)nn3-c3ccccc3)c2C)cc1 -6.31%
COc1c(C)cnc(CN(C)C(=O)C2CC(=O)N(C3CCCC3)C2)c1C (centres undefined) 0.975%
Cc1cc(C)c(/C=C2\C(=O)Nc3ccccc32)[nH]1 -5.46%
CN(C)[C@@H]1C(=O)C(C(N)=O)=C(O)[C@@]2(O)C(=O)C3=C(O)c4c(O)ccc(Cl)c4[C@@H](O)[C@H]3C[C@@H]12 -16.3%
CC1(C)CN(C(=O)c2ccc(-c3cccc4nc(NC(=O)C5CC5)nn34)cc2)C1 7.31%
COc1ccccc1N1CCN(S(=O)(=O)CCNC(=O)COc2ccc(F)cc2)CC1 0.724%
CCc1ccccc1N1CC(c2nc3ccccc3n2CCCCOc2ccccc2)CC1=O (centres undefined) -0.175%
Cc1ccc(NC(=O)c2cc(S(=O)(=O)NCCC3=CCCCC3)ccc2F)cc1C 4.86%
CC(C)(C)OC(=O)N1CCC(c2c(C(=O)N3CCc4ccccc4C3)cnn2-c2ccc(F)cc2)CC1 4.4%
COc1ccc2ncc3c(-c4ccc(C)c(C)c4)nn(CC(=O)NC4CCCC4)c3c2c1 26.6%
CCOC(=O)c1ccc(CSc2nnc3cc(C)c4ccccc4n23)cc1 -13%
O=C(OCCN1CCOCC1)c1cccnc1Nc1cccc(C(F)(F)F)c1 -19.8%
Cc1ccc(-c2cc(C(=O)Oc3ccccc3Cl)no2)cc1C 30.1%
CCOc1ccccc1NC(=O)C1CCCN(S(=O)(=O)c2cn(C)cn2)C1 (centres undefined) -14.5%
Cc1cccc(C(=O)N2CCC3(CC2)CC(c2ccccc2)CN(C)C3)n1 (centres undefined) -16.6%
CCOC(=O)c1ccc(NC(=O)CCS(=O)(=O)c2ccc(C)cc2)cc1 -10.6%
Cc1ccncc1C(=O)N1CCC2(CC1)CC(c1ccccc1)C(=O)N2C (centres undefined) -13.6%
CO[C@H]1C=CO[C@@]2(C)Oc3c(C)c(O)c4c(O)c(c(/C=N/N5CCN(C)CC5)c(O)c4c3C2=O)NC(=O)/C(C)=C\C=C[C@H](C)[C@H](O)[C@@H](C)[C@@H](O)[C@@H](C)[C@H](OC(C)=O)[C@@H]1C -21.3%
CCOc1ncccc1C(=O)N1CCN(Cc2ccccc2)CC(O)C1 (centres undefined) -4.84%
Cc1ccc(-c2onc(C)c2C)cc1S(=O)(=O)Nc1ccccn1 -5.89%
O=c1c2ccccc2n(Cc2cccc(Cl)c2)c(=O)n1Cc1ccccc1 -4.11%
CCOC(=O)c1cc2c(=O)n3ccccc3nc2n(Cc2ccco2)c1=NC(=O)c1ccc(F)cc1 -13%
O=c1cc(-c2cccnc2)oc2c(-c3ccccc3O)nccc12 -25.6%
COc1ccc(C2Cn3nnc(C(=O)N4CCN(C(=O)c5ccc(C)cc5C)CC4)c3CO2)cc1 (centres undefined) 4.29%
O=c1ncn(Cc2ccccc2)c2ccc(-c3ccoc3)nc12 -9.81%

Potency, active:
COc1cc(NC(=O)Nc2cccc(CNC(=O)O[C@H]3CCOC3)c2)ccc1-c1cnco1 8.2 µM
C#C[C@]1(O)CC[C@H]2[C@@H]3CCC4=C/C(=N/O)CC[C@@H]4[C@H]3CC[C@@]21CC 1.84 µM
CCOc1cccc2c1N[C@@H](c1ccc(C(=O)O)cc1)[C@H]1CC=C[C@@H]21 20.6 µM
